Inhibition data for 1 compound are collected here from ChEMBL document CHEMBL1961873, “Compounds: GSK PKIS; Assays: Nanosyn kinase panel” (2012).

The structures appear in SMILES notation.

Test [1] concerns the target Sphingosine kinase 1 (Homo sapiens) (UniProt Q9NYA1). The settings on record: at 1 µM.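 Also: mean SPHK1 inhibition value reported from the GSK PKIS kinase panel screen.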
Test [2] deals with T1, Sphingosine kinase 2 (Homo sapiens) (UniProt Q9NRA0).
T1 sequence (whole entry): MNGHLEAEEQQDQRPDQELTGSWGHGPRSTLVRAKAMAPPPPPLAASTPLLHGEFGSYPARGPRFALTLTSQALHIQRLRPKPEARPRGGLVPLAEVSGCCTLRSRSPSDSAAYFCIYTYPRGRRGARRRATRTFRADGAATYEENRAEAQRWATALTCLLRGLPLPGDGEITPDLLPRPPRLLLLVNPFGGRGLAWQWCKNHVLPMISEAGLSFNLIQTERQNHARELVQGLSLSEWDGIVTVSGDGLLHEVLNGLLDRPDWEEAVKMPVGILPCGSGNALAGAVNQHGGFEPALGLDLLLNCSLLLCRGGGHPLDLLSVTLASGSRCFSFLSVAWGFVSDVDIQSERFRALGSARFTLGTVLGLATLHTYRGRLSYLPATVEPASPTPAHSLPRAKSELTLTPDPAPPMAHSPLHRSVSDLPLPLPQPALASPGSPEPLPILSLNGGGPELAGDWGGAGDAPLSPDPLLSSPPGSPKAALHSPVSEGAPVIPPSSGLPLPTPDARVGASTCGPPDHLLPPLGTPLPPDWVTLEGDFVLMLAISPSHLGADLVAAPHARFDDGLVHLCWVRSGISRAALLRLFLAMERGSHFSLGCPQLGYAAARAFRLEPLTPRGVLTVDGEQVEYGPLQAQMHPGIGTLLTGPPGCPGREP
The settings on record: at 0.1 µM.

The target in test [3] is T1, Sphingosine kinase 2 (Homo sapiens). The conditions noted are these: at 1 µM.
The target of test [4] is Casein kinase II subunit alpha (Homo sapiens) (UniProt P68400). The settings on record: at 0.1 µM.
For test [5] the target is unchanged. The settings on record: at 1 µM.
In test [6] the target is T2, Inhibitor of nuclear factor kappa-B kinase subunit alpha (Homo sapiens) (UniProt O15111).
T2 sequence (whole entry): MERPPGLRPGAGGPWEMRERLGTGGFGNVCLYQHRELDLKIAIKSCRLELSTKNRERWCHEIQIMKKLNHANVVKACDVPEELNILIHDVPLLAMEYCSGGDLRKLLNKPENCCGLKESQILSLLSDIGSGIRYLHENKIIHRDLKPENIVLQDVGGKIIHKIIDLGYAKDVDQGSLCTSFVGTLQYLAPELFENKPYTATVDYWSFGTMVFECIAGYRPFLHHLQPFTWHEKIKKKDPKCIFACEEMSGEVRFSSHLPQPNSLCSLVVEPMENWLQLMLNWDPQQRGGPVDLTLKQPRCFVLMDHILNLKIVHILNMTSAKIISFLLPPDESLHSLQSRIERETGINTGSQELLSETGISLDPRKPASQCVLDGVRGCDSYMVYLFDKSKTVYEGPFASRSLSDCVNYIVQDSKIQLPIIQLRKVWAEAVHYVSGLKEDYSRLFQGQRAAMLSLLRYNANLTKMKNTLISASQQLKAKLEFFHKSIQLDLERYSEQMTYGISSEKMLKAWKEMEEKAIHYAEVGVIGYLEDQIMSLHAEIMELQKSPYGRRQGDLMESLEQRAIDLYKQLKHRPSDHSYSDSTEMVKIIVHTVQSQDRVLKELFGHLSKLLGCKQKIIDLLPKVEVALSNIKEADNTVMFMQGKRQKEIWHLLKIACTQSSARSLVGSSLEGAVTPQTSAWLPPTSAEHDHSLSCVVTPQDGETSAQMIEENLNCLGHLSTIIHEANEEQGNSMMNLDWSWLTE
The conditions noted are these: at 0.1 µM.

Test [7] has as its target T2, Inhibitor of nuclear factor kappa-B kinase subunit alpha (Homo sapiens). The settings on record: at 1 µM.
The target in test [8] is T3, Inhibitor of nuclear factor kappa-B kinase subunit beta (Homo sapiens) (UniProt O14920).
T3 sequence (whole entry): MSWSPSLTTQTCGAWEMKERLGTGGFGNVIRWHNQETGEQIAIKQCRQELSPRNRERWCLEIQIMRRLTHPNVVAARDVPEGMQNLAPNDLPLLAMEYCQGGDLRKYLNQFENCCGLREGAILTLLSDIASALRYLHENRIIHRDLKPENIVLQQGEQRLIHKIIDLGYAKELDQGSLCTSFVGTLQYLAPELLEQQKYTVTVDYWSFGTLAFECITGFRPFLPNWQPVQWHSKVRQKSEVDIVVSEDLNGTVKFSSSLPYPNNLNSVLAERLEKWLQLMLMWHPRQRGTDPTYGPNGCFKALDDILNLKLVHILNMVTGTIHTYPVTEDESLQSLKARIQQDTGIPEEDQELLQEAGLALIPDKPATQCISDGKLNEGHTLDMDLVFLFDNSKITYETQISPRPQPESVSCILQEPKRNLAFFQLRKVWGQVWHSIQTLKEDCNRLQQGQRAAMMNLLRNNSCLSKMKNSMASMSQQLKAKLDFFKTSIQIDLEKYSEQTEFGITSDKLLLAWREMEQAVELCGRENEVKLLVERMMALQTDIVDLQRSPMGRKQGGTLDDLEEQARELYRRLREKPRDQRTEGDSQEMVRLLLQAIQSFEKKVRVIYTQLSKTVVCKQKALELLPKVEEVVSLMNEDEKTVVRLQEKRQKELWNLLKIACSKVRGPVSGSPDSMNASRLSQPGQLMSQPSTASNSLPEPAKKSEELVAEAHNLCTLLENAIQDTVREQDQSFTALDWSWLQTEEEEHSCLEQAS
The settings on record: at 0.1 µM.

The target in test [9] is T3, Inhibitor of nuclear factor kappa-B kinase subunit beta (Homo sapiens). The settings on record: at 1 µM.
The target in test [10] is T4, Inhibitor of nuclear factor kappa-B kinase subunit epsilon (Homo sapiens) (UniProt Q14164).
T4 sequence (whole entry): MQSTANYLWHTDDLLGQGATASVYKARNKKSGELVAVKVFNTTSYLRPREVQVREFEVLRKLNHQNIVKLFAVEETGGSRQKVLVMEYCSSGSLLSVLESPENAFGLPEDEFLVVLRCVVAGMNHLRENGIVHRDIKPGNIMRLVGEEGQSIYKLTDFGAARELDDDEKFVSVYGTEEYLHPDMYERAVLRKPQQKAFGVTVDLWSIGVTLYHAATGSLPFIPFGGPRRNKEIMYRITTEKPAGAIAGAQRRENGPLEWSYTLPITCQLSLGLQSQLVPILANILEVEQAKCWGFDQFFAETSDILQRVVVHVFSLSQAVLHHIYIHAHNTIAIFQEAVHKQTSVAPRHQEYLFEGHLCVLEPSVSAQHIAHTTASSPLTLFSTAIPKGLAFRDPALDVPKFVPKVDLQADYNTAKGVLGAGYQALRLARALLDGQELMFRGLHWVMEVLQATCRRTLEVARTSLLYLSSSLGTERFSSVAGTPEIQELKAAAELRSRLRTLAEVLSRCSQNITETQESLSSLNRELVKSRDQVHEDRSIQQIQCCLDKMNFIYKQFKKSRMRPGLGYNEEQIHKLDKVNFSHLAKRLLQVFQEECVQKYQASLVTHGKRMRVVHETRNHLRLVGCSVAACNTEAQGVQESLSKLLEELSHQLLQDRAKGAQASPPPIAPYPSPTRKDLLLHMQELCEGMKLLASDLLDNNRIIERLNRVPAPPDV
The settings on record: at 0.1 µM.

Test [11] deals with T4, Inhibitor of nuclear factor kappa-B kinase subunit epsilon (Homo sapiens). The settings on record: at 1 µM.
Test [12] concerns the target T5, Serine/threonine-protein kinase Nek1 (Homo sapiens) (UniProt Q96PY6).
T5 sequence (whole entry): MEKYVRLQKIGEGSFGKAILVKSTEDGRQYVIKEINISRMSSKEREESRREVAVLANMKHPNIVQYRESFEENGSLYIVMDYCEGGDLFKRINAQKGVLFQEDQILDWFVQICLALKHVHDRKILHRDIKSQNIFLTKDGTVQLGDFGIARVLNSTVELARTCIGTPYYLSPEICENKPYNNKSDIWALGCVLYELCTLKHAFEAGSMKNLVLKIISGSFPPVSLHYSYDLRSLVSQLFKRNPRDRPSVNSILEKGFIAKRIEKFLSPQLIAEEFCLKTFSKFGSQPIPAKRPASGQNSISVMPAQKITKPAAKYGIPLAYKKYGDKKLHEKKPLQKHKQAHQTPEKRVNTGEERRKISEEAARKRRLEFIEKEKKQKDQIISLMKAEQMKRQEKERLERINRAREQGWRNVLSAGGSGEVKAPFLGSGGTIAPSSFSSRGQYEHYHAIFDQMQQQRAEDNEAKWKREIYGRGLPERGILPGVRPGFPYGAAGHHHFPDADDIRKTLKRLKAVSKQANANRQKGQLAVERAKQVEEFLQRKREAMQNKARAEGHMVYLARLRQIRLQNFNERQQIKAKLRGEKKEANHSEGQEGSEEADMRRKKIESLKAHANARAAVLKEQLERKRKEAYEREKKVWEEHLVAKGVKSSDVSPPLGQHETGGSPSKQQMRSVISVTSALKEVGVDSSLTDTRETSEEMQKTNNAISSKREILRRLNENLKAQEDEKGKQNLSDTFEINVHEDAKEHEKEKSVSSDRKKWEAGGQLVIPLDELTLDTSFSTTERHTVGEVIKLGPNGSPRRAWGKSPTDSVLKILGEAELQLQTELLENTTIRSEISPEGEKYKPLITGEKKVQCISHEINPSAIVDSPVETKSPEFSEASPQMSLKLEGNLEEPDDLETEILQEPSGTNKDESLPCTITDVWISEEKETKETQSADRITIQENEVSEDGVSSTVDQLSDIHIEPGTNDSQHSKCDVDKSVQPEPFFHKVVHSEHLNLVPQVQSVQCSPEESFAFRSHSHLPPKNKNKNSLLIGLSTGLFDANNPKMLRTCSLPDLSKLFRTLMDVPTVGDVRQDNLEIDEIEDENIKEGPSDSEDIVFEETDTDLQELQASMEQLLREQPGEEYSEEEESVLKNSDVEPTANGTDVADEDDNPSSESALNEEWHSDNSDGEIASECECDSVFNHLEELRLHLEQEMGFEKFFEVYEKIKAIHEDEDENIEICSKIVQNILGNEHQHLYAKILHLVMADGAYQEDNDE
The settings on record: at 0.1 µM.

Test [13] has as its target T5, Serine/threonine-protein kinase Nek1 (Homo sapiens). The settings on record: at 1 µM.
Test [14] has as its target T6, Serine/threonine-protein kinase Nek2 (Homo sapiens) (UniProt P51955).
T6 sequence (whole entry): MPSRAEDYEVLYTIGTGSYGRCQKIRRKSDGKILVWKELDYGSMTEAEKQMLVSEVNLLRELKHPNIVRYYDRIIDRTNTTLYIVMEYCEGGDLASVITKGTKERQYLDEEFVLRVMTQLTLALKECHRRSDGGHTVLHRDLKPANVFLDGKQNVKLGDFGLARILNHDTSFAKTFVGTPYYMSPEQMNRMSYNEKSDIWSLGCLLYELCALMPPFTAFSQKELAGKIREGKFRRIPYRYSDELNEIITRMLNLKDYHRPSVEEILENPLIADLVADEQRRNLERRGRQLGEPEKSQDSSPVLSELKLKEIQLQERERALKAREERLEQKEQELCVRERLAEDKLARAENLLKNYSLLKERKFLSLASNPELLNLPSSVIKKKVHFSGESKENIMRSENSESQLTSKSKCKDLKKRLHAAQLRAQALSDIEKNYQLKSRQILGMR
The conditions noted are these: at 0.1 µM.

The target of test [15] is T6, Serine/threonine-protein kinase Nek2 (Homo sapiens). The conditions noted are these: at 1 µM.
Test [16] has as its target Serine/threonine-protein kinase Nek6 (Homo sapiens) (UniProt Q9HC98). The settings on record: at 0.1 µM.
Test [17] has the same target. The conditions noted are these: at 1 µM.
Test [18] has as its target Serine/threonine-protein kinase Nek7 (Homo sapiens) (UniProt Q8TDX7). The settings on record: at 0.1 µM.
The target is the same in test [19]. The conditions noted are these: at 1 µM.
For test [20], the target named is T7, Serine/threonine-protein kinase Nek9 (Homo sapiens) (UniProt Q8TD19).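 Also: reported value is the mean percent inhibition of NEK9.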
T7 sequence (whole entry): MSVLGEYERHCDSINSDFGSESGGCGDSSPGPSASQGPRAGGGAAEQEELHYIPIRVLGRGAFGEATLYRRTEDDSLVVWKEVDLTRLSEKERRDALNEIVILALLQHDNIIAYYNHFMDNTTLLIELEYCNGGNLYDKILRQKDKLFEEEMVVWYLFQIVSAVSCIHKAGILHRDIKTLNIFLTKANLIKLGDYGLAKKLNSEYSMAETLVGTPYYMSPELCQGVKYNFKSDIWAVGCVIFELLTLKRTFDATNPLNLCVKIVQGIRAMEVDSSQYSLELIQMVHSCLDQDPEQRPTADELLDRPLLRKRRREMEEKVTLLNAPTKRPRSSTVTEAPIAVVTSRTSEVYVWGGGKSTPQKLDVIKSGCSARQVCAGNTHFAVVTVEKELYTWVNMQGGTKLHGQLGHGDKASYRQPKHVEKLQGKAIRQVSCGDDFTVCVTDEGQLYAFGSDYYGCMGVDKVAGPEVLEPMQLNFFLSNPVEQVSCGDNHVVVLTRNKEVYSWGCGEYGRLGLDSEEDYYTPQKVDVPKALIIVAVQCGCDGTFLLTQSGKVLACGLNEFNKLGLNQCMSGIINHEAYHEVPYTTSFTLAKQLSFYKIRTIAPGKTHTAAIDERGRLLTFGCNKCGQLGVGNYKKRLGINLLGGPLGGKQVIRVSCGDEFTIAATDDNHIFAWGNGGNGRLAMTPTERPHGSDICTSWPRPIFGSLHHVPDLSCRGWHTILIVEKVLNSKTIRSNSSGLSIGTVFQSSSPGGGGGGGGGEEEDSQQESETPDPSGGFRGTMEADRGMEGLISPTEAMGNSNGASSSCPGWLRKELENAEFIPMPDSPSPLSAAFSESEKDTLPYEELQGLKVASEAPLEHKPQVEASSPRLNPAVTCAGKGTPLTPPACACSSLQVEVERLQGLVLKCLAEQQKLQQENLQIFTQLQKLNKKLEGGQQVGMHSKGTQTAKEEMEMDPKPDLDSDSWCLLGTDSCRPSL
The conditions noted are these: at 0.1 µM.

Sequence of Casein kinase II subunit alpha (Homo sapiens) (P68400 whole entry, looked up): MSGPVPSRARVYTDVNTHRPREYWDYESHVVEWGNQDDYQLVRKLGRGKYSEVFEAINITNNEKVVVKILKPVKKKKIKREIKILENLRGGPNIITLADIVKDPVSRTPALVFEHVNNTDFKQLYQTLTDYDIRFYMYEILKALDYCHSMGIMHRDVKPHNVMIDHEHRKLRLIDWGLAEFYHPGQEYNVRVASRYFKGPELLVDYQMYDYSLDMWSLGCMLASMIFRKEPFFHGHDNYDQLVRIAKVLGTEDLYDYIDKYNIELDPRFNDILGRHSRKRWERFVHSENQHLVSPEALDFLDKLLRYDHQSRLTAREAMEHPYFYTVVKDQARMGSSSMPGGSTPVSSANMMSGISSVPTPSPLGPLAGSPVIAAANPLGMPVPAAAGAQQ
Sequence of Serine/threonine-protein kinase Nek7 (Homo sapiens) (Q8TDX7 whole entry, looked up): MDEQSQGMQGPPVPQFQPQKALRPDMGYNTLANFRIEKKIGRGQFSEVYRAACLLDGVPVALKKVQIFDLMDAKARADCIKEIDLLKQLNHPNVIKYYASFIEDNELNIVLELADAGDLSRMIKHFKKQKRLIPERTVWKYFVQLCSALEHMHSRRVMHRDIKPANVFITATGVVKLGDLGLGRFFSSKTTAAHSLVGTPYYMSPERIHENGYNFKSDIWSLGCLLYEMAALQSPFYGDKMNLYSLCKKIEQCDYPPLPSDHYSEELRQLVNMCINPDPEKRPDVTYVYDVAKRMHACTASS
Sequence of Serine/threonine-protein kinase Nek6 (Homo sapiens) (Q9HC98 whole entry): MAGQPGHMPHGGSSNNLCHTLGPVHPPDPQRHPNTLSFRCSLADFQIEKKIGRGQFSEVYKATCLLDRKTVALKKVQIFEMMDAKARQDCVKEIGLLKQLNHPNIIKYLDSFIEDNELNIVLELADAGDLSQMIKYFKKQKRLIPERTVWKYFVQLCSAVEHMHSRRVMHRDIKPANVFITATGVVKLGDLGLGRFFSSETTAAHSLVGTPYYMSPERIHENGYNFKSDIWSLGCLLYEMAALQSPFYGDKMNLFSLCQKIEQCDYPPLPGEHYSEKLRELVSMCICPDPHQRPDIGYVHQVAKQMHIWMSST
Sequence of Sphingosine kinase 1 (Homo sapiens) (Q9NYA1 whole entry): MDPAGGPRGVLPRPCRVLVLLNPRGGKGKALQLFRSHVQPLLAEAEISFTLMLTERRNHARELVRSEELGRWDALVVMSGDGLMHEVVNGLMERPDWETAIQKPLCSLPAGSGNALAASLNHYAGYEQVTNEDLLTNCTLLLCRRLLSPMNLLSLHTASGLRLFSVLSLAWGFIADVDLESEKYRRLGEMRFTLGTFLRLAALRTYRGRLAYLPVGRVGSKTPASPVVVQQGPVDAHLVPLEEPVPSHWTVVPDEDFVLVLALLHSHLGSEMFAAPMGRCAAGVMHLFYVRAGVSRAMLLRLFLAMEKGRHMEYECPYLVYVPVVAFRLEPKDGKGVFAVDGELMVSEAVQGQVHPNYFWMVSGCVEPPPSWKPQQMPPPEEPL

The inhibition is the relative decrease from the control value, in per cent. Consider `NC(=O)c1sc(-n2cnc3ccc(C(F)(F)F)cc32)cc1OCc1ccccc1Br`, for which the inhibition in [1] was -0.89%; in test [2] it was -0.23%; in test [3], -0.48%; in test [4], 3.45%; in [5] it was 5.66%; in [6], 12.5%. Further, the inhibition in test [7] was 11.2%; in test [8] it was 6.41%; in test [9], 6.44%; in test [10], 5.17%; in [11], 6.28%; in test [12] it was 3%. Further, the inhibition in test [13] came out at 3.1%; in test [14], 4.34%; in test [15], 5.43%; in test [16] it was 3.44%; in test [17], 3.3%; in test [18] it was 5.57%. For the same compound, the inhibition in test [19] was found to be 3.81%; in test [20], 8.05%.
